Assay outcomes: PubChem, Broad Institute
This excerpt belongs to a sample that is enriched for hits.
ROS inducer = ROS inducers in U2OS cancer cells, primary screen, cell-based, H2DCF-DA fluorescence | AID 624156, 2012 | U2OS ROS induction | ROS induction (% of piperlongumine), % at 10 µM | 46,000 compounds, 2% hits; in the data active means ROS induction above about 79%, passing the limit was not always enough;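 further: 0% = DMSO vehicle median and 100% = reference compound median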
The depositor's hits bear a star.

SMILES	ROS inducer
CCN(C(=O)c1ccc(C(=O)N(CC)c2ccccc2)cc1)c1ccccc1	3
CC(=O)O[C@H]1[C@H](Oc2ccccc2COC(=O)C2(O)C=CCCC2=O)O[C@H](COC(=O)C2(O)C=CCCC2=O)[C@@H](O)[C@@H]1O (some centres not stated)	89*
Cc1ccc2nc(C3CCCCC3)oc2c1	-5
O=C(CSc1nc2ccccc2s1)c1ccc2c(c1)OCCO2	-15
CC(C)(C)OC(=O)N1CCC(C(=O)N2CCCCC2)CC1	-7
CCCNC(=O)Cn1ncc2c3ccccc3n(Cc3ccccc3)c2c1=O	-4
COC(=O)C(CC#Cc1ccc2c(c1)[C@]1(C(=O)N2)[C@H](C(=O)N2CCCCCCC2)[C@H]2C(=O)O[C@H](c3ccccc3)[C@H](c3ccccc3)N2[C@@H]1c1ccccc1OCCO)C(=O)OC	50
C[C@@H]1CN([C@H](C)CO)C(=O)Cc2cc(NC(=O)Cc3ccccc3)ccc2O[C@@H]1CN(C)Cc1ccc(Oc2ccccc2)cc1	95*
Cc1oc(-c2ccccc2)nc1CSc1nncn2c1cc1occc12	-3
CCCn1c2ccccc2c2nnc(SCC(=O)N3c4ccccc4Sc4ccccc43)nc21	0
c1ccc(Cn2ncc3c(Nc4ccc5ccccc5c4)ncnc32)cc1	-5
CCOC(=O)c1c(-c2ccccc2)oc2ccc(NS(=O)(=O)c3ccc(CC)cc3)cc12	9
CCOC(=O)c1ccc(Nc2ncnc3ccccc23)cc1	-10
Cc1c(-c2cc(NC(=O)c3ccccc3)n[nH]2)sc2ccc(Cl)cc12	56
COc1ccc(-c2nc(SCC(=O)CSc3n[nH]c(-c4ccc(OC)cc4)n3)n[nH]2)cc1	2
NC(=O)C1CCN(C(=O)Cn2ncc3c4ccccc4n(Cc4ccc(F)cc4)c3c2=O)CC1	-1
COc1ccc(CN(C)C[C@@H]2OCCCC[C@@H](C)Oc3ccc(NC(=O)Nc4ccc(C(F)(F)F)cc4)cc3C(=O)N([C@H](C)CO)C[C@@H]2C)cc1	35
COc1c(O)cc2c(c1OC)CC(=O)CCC2	-6
CCOc1ccc(S(=O)(=O)N2CCCCC2)cc1-c1nc2c(C(C)(C)C)nn(C)c2c(=O)[nH]1	170*
COc1ccc(C#Cc2ccc3c(c2)[C@]2(C(=O)N3)[C@H](c3ccc(OCCO)cc3)N3[C@H](c4ccccc4)[C@H](c4ccccc4)OC(=O)[C@H]3[C@@H]2C(=O)N2CCc3cc(OC)c(OC)cc3C2)cc1	59
CCc1ccc(-c2cn3c4ccccc4nc3n2CCN2CCOCC2)cc1	89*
Cc1nc2cc(-c3ccccc3)nn2c(C)c1CC(=O)NC1CCCC1	17
COc1ccc(-n2nnc3c(SCC(=O)Nc4cccc(C(F)(F)F)c4)ncnc32)cc1	261*
O=C(CCCc1ccccc1)NCCc1cn2ccccc2n1	-12
C[C@H](CO)N1C[C@H](C)[C@@H](CN(C)S(=O)(=O)c2ccc(Oc3ccccc3)nc2)OCc2cnnn2CCCC1=O	2
SMILES	ROS inducer
O=C(N/C(=C\c1cccnc1)C(=O)N1CCCCC1)c1ccccc1	-4
COc1ccc(-c2cc(=O)c3c(O)cc(O)cc3o2)cc1	39
CC1CCCCC1NC(=O)c1ccc2c(=O)n(CCCN3CCCC3=O)c(=S)[nH]c2c1 (configuration not stated)	8
COc1ccc([Si](C)(C)[C@@H]2[C@@H](CCO)O[C@]3(C(=O)N(c4ccccc4)c4ccccc43)[C@H]2C)cc1	25
C[C@H]1CN([C@@H](C)CO)C(=O)c2cccc(NC(=O)CCCCCC(=O)Nc3ccccc3N)c2O[C@@H]1CN(C)CC1CC1	124*
CCCCc1cc(CCCC)n2nc(-c3ccccc3)cc2n1	6
C[C@H]1CN([C@@H](C)CO)C(=O)Cc2cc(NC(=O)Cc3cn(C)c4ccccc34)ccc2O[C@H]1CN(C)Cc1ccc(Oc2ccccc2)cc1	0
Cc1ccc(S(=O)(=O)Nc2ccc3c(c2)C(=O)N([C@H](C)CO)C[C@H](C)[C@H](CN(C)C(=O)CCCN(C)C)OCCCC[C@@H](C)O3)cc1	4
COc1ccc(CN(C)C[C@@H]2Oc3ccc(NC(=O)Cc4ccccc4)cc3CC(=O)N([C@@H](C)CO)C[C@@H]2C)cc1	11
c1coc(CCC2=NCCn3cccc32)c1	-11
Cc1ccc(Oc2ncccc2NC(=O)Nc2ccccc2)c2c1CCC2	9
Cc1ccc(S(=O)(=O)N2Cc3ccccc3CC2C(=O)Nc2cccc3ccccc23)cc1 (configuration not stated)	-2
COc1cc(OC)cc(C(=O)Nc2cccc3nsnc23)c1	0
O=C(CSc1nc2ccccc2c(=O)n1CCc1ccccc1)c1ccc(Cl)cc1	-6
CCn1c(SCC(=O)Nc2cccc(OC)c2)nnc1-c1cccc(C)c1	7
Cn1c(SCC(=O)c2ccc(Cl)cc2)nnc1-c1ncc(C(F)(F)F)cc1Cl	-5
Cc1ccc(N2CC(C(=O)Nc3ccc(S(=O)(=O)NCC4CCCO4)cc3)CC2=O)cc1 (configuration not stated)	38
Cc1ccc(-n2nnc3c(SCC(=O)N4CCCC4)ncnc32)cc1	134*
Cc1c(C(=O)Nc2ccc3ccccc3c2)oc2ccccc12	0
CCCCC(CC)C(=O)Nc1c2c(nc3c1CCC3)CCCC2 (configuration not stated)	-5
CC(C)CCN1CC(C(=O)NC2CCCCCC2)CC1=O (configuration not stated)	-9
CCCN(C(=O)Cn1ncc2c1-c1ccccc1OC2)c1ccc(Cl)c(Cl)c1	0
C[C@H](CO)N1C[C@H](C)[C@H](CN(C)Cc2ccc(C(F)(F)F)cc2)Oc2c(NC(=O)CCCCCC(=O)Nc3ccccc3N)cccc2C1=O	67
O=C(NCC1OCCc2ccccc21)c1ccc(Br)cc1 (configuration not stated)	-11
CC(C)CCNC(=O)c1csc2c1CCCC2	-10
SMILES	ROS inducer
O=C(COc1nsnc1N1CCOCC1)c1ccccc1	1
CCOC(=O)c1sc(SC)c2c1CC(c1ccc(OC)cc1)CC2=O (configuration not stated)	136*
Cc1cc(C(=O)Nc2cccc3c2O[C@H](CN(C)Cc2ccccc2)[C@H](C)CN([C@@H](C)CO)C3=O)n(C)n1	1
C[C@H]1CN([C@@H](C)CO)C(=O)Cc2cc(NS(=O)(=O)c3cn(C)cn3)ccc2O[C@H]1CN(C)Cc1ccc(-c2ccccc2)cc1	95*
CCC(C)NC(=O)C1CCN(c2nc3ccccc3n3cccc23)CC1 (configuration not stated)	-14
Cc1ccc(C(=O)CSc2nc(C)nc3sc(C)c(C)c23)cc1	119*
CC1(C)CC(=O)C2=C(C1)N(c1ncn[nH]1)C(N)=C(C#N)C2c1ccsc1 (configuration not stated)	31
CC(Nc1nc(Nc2ccc(F)cc2)nc(SCC(=O)Nc2ccc(F)cc2)n1)c1ccccc1 (configuration not stated)	10
CC/C=C\CC1C(=O)C=C/C1=C/CCCCCCC(=O)O (configuration not stated)	15
CO[C@H]1C[C@@H]2CC[C@@H](C)[C@@](O)(O2)C(=O)C(=O)N2CCCC[C@H]2C(=O)O[C@H]([C@H](C)C[C@@H]2CC[C@@H](O)[C@H](OC)C2)CC(=O)[C@H](C)/C=C(\C)[C@@H](O)[C@@H](OC)C(=O)[C@H](C)C[C@H](C)/C=C/C=C/C=C\1C	98*
CCCN1C(=O)C(NS(=O)(=O)c2ccc(NC(C)=O)cc2)(C(F)(F)F)C2=C1CC(C)(C)CC2=O (configuration not stated)	-4
CCOC(=O)c1ccc2nc(C(F)(F)F)cc(NC3CCN(Cc4ccccc4)CC3)c2c1	58
COc1cc2c(cc1OC)CN(C(=O)[C@@H]1[C@H]3C(=O)O[C@H](c4ccccc4)[C@H](c4ccccc4)N3[C@H](c3ccccc3OCCO)[C@@]13C(=O)Nc1ccc(C#CC4(O)CCCCCC4)cc13)CC2	88*
C[C@@H]1CN([C@@H](C)CO)C(=O)Cc2cc(NS(=O)(=O)c3cn(C)cn3)ccc2O[C@@H]1CN(C)Cc1ccc(Oc2ccccc2)cc1	21
Cc1ccc(C(=O)CSc2nc(C)nc3sc4c(c23)CCCC4)cc1	5
CCOC(=O)Cn1cnc2c(nnn2-c2ccc(C)cc2)c1=O	-7
C[C@@H]1CCCCO[C@@H](CN(C)C(=O)C2CCCCC2)[C@@H](C)CN([C@H](C)CO)C(=O)c2cc(NS(=O)(=O)c3cccs3)ccc2O1	109*
CCN(CC)C(=O)Cn1cc(SCC(=O)N(C(C)C)C(C)C)c2ccccc21	-15
C[C@H]1CN([C@@H](C)CO)C(=O)Cc2cc(NC(=O)C3CCCCC3)ccc2O[C@H]1CN(C)CC1CCCCC1	12
CN(/N=C/c1ccncc1)C1=NCCN1	-11
CN1C(=O)/C(=C\c2cn(CC(=O)N3CCOCC3)c3ccccc23)C(=O)NC1=S	3
c1cc(-c2nc3ccccc3s2)nc(-c2nc3ccccc3s2)c1	-15
